CYP2C9 activ – activators of human CYP2C9; P11712; recombinant CYP2C9, luciferin-H conversion, luminescence; stronger effect = higher value; factor 1 = untreated enzyme, 0 = blocked; activation factor at 5 µM; 1.4% of 96,000 active;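 active = activation factor of 2 or more for CYP2C9 at a 5 µM dose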;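 also: 0 = sulfaphenazole-blocked wells and 1 = vehicle-only wells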
PLK1 inh – PLK1 (human) kinase inhibition; P53350; recombinant PLK1 kinase, TR-FRET peptide phosphorylation; inhibition, % at 10 µM; 0.53% of 97,000 active; AID 619;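 active = inhibition of 50% or more in the single-concentration screen; inactive = inhibition below 50%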;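 also: 0% = DMSO max control and 100% = H-89 dihydrochloride min control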
Target sequence (P53350 whole entry, looked up): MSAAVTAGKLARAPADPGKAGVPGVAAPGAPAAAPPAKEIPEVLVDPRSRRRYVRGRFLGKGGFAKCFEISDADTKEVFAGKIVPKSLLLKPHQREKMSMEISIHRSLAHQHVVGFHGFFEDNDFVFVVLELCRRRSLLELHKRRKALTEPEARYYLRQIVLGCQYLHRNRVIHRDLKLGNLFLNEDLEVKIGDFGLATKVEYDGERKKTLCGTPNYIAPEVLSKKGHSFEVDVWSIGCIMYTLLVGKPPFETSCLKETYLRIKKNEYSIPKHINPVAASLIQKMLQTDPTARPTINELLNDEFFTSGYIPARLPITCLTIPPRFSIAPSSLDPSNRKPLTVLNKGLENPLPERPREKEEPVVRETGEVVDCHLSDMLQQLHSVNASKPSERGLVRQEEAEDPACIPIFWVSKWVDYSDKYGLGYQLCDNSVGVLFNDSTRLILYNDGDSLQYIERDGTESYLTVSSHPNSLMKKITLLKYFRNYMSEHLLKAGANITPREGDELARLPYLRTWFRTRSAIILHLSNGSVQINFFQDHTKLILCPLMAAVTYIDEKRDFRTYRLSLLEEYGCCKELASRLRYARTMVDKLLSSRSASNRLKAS
CYP2C9 inh – blocks human cytochrome P450 2C9; CYP2C9 Supersomes, luciferin-H conversion, luminescence; P11712; 20% of 96,000 active; AID 777; inhibition, % at 5 µM;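 active = blocking of liver enzyme CYP2C9 beyond about 50% at 5 µM, limit read from the data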
CYP2C19 activ – cytochrome P450 2C19 (human) activation; P33261; recombinant CYP2C19, luciferin-H EGE luminescence; stronger effect = higher value; 0 = fully inhibited enzyme, 1 = untreated enzyme; activation factor at 5 µM; 96,000 tested, under 10 active; AID 1025;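 active = activation factor of at least 2 at 5 µM in the primary screen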;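 also: 0 = wells with 2.5 mM tranylcypromine and 1 = vehicle-only wells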
Plk1 PBD FP – blocks phosphopeptide binding to human Plk1 polo box domain; P53350; AID 693; 0.13% of 97,000 active; Plk1 PBD phosphopeptide binding, fluorescence polarization; inhibition, %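 (tested at about 20 µM)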; in the data active = inhibition above about 34%, passing the limit was not always enough
CYP2C19 inhib – inhibitors of human CYP2C19; P33261; CYP2C19 Supersomes, luciferin-H EGE luminescence, 30 min; inhibition, % at 5 µM; 21% of 96,000 active; AID 778;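 active = CYP2C19 inhibition above a set limit at 5 µM in the primary screen, cut at about 50% in these data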;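 also: plate controls were negative control wells for no effect and 2.5 mM tranylcypromine positive control for full effect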
An asterisk follows results filed as active; · = no result shown. A selection: hits, their analogues and other compounds. The true share with any hit is near 28%.

SMILES | CYP2C9 activ | PLK1 inh | CYP2C9 inh | CYP2C19 activ | Plk1 PBD FP | CYP2C19 inhib
COC(=O)c1ccc(C)c(NC(=O)CN2C(=O)c3ccccc3S2(=O)=O)c1 | 0.2 | -13 | 83* | 0.7 | -7 | 30
CCc1ccccc1SCc1noc(C(=O)NCC2CCCO2)c1C(=O)O (stereo not drawn) | 1 | -14 | 1 | 0.8 | -11 | 22
COc1cc(COc2ccc3c(C)c(Cc4ccccc4)c(=O)oc3c2C)cc(OC)c1OC | 0.3 | -9 | 66* | 0.4 | 28 | 58*
CCC1(C)Cc2ccccc2-c2nc(NCCO)n(-c3ccccc3)c(=O)c21 (stereo not drawn) | · | -10 | · | · | 13 | ·
CC(C)c1nc2sc3c(c2c(=O)o1)CCCC3 | 0.3 | -15 | 66* | 0.5 | -11 | 51*
CCOc1cc(C)c(S(=O)(=O)Nc2ccc(F)cc2)cc1C | 0 | -2 | 97* | 0 | -3 | 100*
COC(=O)CSc1nnc(-c2ccccc2OC)o1 | 1.1 | -4 | -5 | 0.9 | -16 | 8
Cn1c(C(=O)N2CCN(Cc3ccc4c(c3)OCO4)CC2)cc2sccc21 | 1 | 3 | 4 | 0.3 | -17 | 70*
COC(=O)/C=c1/sc2nc3ccccc3n2c1=O | 0.7 | -9 | 27 | 0.9 | 23 | 6
Cc1nc2c(C(=O)NCCC3=CCCCC3)c[nH]n2c(=O)c1Cl | 0.4 | 8 | 56* | 1.1 | -36 | -8
CCOC(=O)c1c(N)nn(C(=O)C(C)C)c1-c1ccccc1 | 0.6 | 14 | 41 | 0.3 | -6 | 69*
COc1ccc(Cn2nnnc2C(C(C)C)N2CCN(c3ccccc3OC)CC2)cc1 (stereo not drawn) | 0 | -4 | 97* | 0.1 | 23 | 92*
N/C(CN1CCCC1=O)=N\OC(=O)c1ccccc1Cl | 1.1 | -11 | -5 | 1 | -19 | -2
CCCn1c(=O)c(C(=O)NCc2ccc(OC)c(OC)c2)c(O)c2ccccc21 | 0.1 | -10 | 87* | 0.6 | -6 | 39
C=CCn1c(=O)c(C(=O)NCCc2ccccc2)c(O)c2ccccc21 | 0.7 | · | 34 | 0.7 | · | 28
Cn1c(=O)c2c(nc(NCc3ccc4c(c3)OCO4)n2C)n(C)c1=O | 0.8 | -8 | 16 | 1 | -10 | -2
CC(=NCc1ccncc1)C1=C(O)c2ccccc2C1=O | 0.2 | 32 | 83* | 0.3 | -14 | 65*
CCOc1ccccc1C(=O)Nc1cccc(-c2nnc(-c3ccccc3)o2)c1 | 1.8 | -20 | -81 | 0.8 | -3 | 17
CCCN1C(=O)c2ccccc2NC1c1cc(OC)c(OC)c(OC)c1 (stereo not drawn) | · | -9 | · | · | -24 | ·
CCCN1C2=C(C(=O)CCC2)C(c2ccc(F)cc2)C2=C1c1ccccc1C2=O (stereo not drawn) | · | -6 | · | · | -11 | ·
Cc1[nH]nc2ncc(C(=O)c3cc(F)ccc3O)cc12 | 1.1 | 24 | -10 | 0.4 | -12 | 58*
COCCNC(=O)CN1CCN(Cc2cccc(Cl)c2)C1=O | 1 | 20 | 0 | 1 | 6 | 2
CC(C)n1c(SCC(=O)Nc2nc3c(s2)CCCC3)nc2c1c(=O)n(C)c(=O)n2C | · | -10 | · | · | 18 | ·
Cc1nc2ncnn2c(C)c1CCC(=O)NCCc1ccccc1 | 1.6 | -16 | -55 | 1 | 18 | 2
N#Cc1c(NC(=O)c2nc3ncccn3n2)sc2c1CCCCC2 | 0.6 | 0 | 35 | 0.9 | -2 | 9
SMILES | CYP2C9 activ | PLK1 inh | CYP2C9 inh | CYP2C19 activ | Plk1 PBD FP | CYP2C19 inhib
COc1c(N)c2ccccc2[nH]c1=O | 1 | · | 2 | 1 | · | 4
Cn1cccc1C(=O)OCc1csc(-c2ccccc2)n1 | 1.2 | -13 | -18 | 1 | 36 | -4
Cc1c(Cl)cccc1NC(=O)CSc1nnc(CCNC(=O)OC(C)(C)C)o1 | 0.3 | 18 | 68* | 0.2 | 5 | 78*
Cc1cc(Cl)ccc1OCC(=O)NCCOc1nc(N2CCOCC2)nc(N2CCOCC2)n1 | 0.8 | -4 | 23 | 0.8 | -24 | 19
COc1ccc(S(=O)(=O)N2CCOCC2)c(Cl)c1Cl | 4* | -16 | -304 | 0.3 | 13 | 70*
Cc1ccc(S(=O)(=O)CCC(=O)N2CCc3ccccc32)cc1 | 2.2* | -6 | -116 | 1 | 15 | 1

Screens (PubChem BioAssay)
